Calls of active or inactive are those of the source. Unless noted, how the calls were made is not given here.
What was measured:
[1] = tested on: Wnt5a (protein binding on small-molecule microarray); assay: Wnt5a binders on small-molecule microarray, primary screen, biophysical, 635/667 nm fluorescence (AID 1142); settings: 635 nm fluorescence, higher = more signal;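 further: fluorescence read at 667 nm with signal to noise per printed feature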
[2] = cell viability in Huh7 cells, primary screen, cytotoxicity control for HCV replication inhibitor project, CellTiter-Glo luminescence, basal, 48 h (AID 1143); settings: Huh7 HCV replicon, higher = more signal, called active from +8 up or from −8 down;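 further: Huh7 hepatoma cells carrying a hepatitis C replication reporter with no stimulus; test concentration not given here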
[3] = P. aeruginosa biofilm formation inhibitors, primary screen, PAO1 strain, BacTiter-Glo luminescence, LB-PBS (AID 1144); settings: 12 h, higher = more signal
[4] = CREB reporter modulators without forskolin, primary screen, cell-based, PC12, CRE-LacZ reporter, unstimulated (AID 1145); settings: no forskolin, luminescence, 4.5 h, higher = more signal, called active from +8 up or from −8 down
[5] = CREB reporter modulators under forskolin, primary screen, cell-based, PC12, CRE-LacZ reporter, forskolin-stimulated (AID 1146); settings: luminescence, 4.5 h, higher = more signal, called active from +8 up or from −8 down;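 further: PC12 cells with 6xCRE LacZ reporter stimulated by forskolin 10 µM; beta-galactosidase reporter signal reflecting CREB driven transcription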
[6] = target: Streptavidin (Streptomyces avidinii) (UniProt P22629); assay: streptavidin binders on small-molecule microarray, primary screen, artefact control for SMM compound annotation, biophysical, 635/667 nm fluorescence (AID 1147); settings: streptavidin binding, higher = more signal;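 further: signal reflects streptavidin binding to arrayed compounds as a control protein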
[7] = small-molecule binders of probe aInhba, primary screen, biochemical, small-molecule microarray, 635/667 nm fluorescence (AID 1148); settings: higher = more signal;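 further: score merges 667nm spot fluorescence with signal-to-noise for antibody binding to printed compounds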
[8] = target: Torsin-1A (Homo sapiens) (UniProt O14656); assay: torsin A binders from cell lysate, primary screen, small-molecule microarray, wild-type, 635/667 nm (AID 1149); settings: COS7 hTOR1A-WT lysate, 635 nm fluorescence, higher = more signal
[9] = target: Torsin-1A (Homo sapiens) (UniProt O14656); assay: small-molecule binders of mutant TOR1A in lysate, primary screen, cell lysate, small-molecule microarray, COS7 lysate, 635/667 nm fluorescence (AID 1150); settings: COS7 hTOR1A mutant lysate, 635 nm fluorescence, higher = more signal;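 further: score pools 667 nm emission and signal to noise measuring lysate protein binding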
[10] = tested on: Sonic hedgehog protein (Shh); assay: small-molecule binders of Shh protein, primary screen, biochemical, small-molecule microarray, 635/667 nm fluorescence (AID 1151); settings: small-molecule microarray binding, 635 nm fluorescence; higher = more signal;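 further: Shh protein binding to compounds spotted on small-molecule microarray slides; score combines spot fluorescence intensity with signal-to-noise across triplicate slides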
[11] = E. coli DRC41 culture turbidity changes, primary screen, E. coli filamentation inducer project, strain DRC41, OD650, 48 h (AID 1152);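 further: E. coli MC1000 strain DRC41 lacking acrAB efflux pump and sulA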; settings: E. coli DRC41 (acrAB sulA), higher = more signal, called active from +8 up or from −8 down
[12] = small-molecule binders of probe aLefty1, primary screen, biochemical, small-molecule microarray, 635/667 nm fluorescence (AID 1153); settings: higher = more signal;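 further: score merges spot fluorescence with signal-to-noise ratio from the scanned slide images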
[13] = PSAC antagonists in infected red cells, primary screen, cell-based, P. falciparum Indochina, OD700, 1 h (AID 1154); settings: P. falciparum Indochina infected RBC osmotic lysis, higher = more signal, called active from +8 up or from −8 down
[14] = PSAC antagonists in infected red cells, primary screen, cell-based, P. falciparum Indochina, OD700, 2 h (AID 1155);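 further: lysis reports solute entry through the parasite surface anion channel PSAC; channel blockers reduce lysis of infected cells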; settings: P. falciparum Indochina infected erythrocytes, osmotic lysis OD700; higher = more signal, called active from +8 up or from −8 down
[15] = osmotic lysis modulators in infected erythrocytes, primary screen, PSAC antagonist project, cell-based, P. falciparum Indochina, OD700, 3 h (AID 1156); settings: higher = more signal, called active from +8 up or from −8 down
[16] = PSAC antagonists in infected red cells, primary screen, cell-based, P. falciparum Indochina, OD700, 18 h (AID 1157); settings: P. falciparum Indochina infected erythrocytes, osmotic lysis OD700, 18 h; higher = more signal, called active from +8 up or from −8 down
[17] = modulators of S6 phosphorylation in cells, primary screen, cell-based, A549, cytoblot, luminescence, serum-stimulated (AID 1158); settings: A549 phospho-S6 cytoblot, 5 h, higher = more signal;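 further: serum-stimulated A549 lung adenocarcinoma cells; signal is phosphorylated S6 detected by cytoblot immunostaining with HRP secondary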
[18] = target: NADPH oxidase 2 (Homo sapiens) (UniProt P04839); assay: NOX2-dependent H2O2 signal modulators, primary screen, NOX inhibitor project, cell-based, HEK293-NOX2, PMA-stimulated, Amplex Red fluorescence (AID 1159); settings: 45 min, higher = more signal, called active from +8 up or from −8 down; further: test concentration not given here
[19] = target: NADPH oxidase 4 (Homo sapiens) (UniProt Q9NPH5); assay: NOX4-dependent H2O2 signal modulators, primary screen, NOX inhibitor project, cell-based, HEK293-NOX4, tetracycline-induced, Amplex Red fluorescence (AID 1160); settings: 45 min, higher = more signal, called active from +8 up or from −8 down
[20] = target: NADPH oxidase 5 (Homo sapiens) (UniProt Q96PH1); assay: NOX5-dependent H2O2 signal modulators, primary screen, NOX inhibitor project, cell-based, HEK293-NOX5, Amplex Red fluorescence (AID 1161); settings: HEK293-NOX5, ionomycin, 45 min, higher = more signal
Chain of NADPH oxidase 5 (Homo sapiens) (Q96PH1 whole entry, looked up): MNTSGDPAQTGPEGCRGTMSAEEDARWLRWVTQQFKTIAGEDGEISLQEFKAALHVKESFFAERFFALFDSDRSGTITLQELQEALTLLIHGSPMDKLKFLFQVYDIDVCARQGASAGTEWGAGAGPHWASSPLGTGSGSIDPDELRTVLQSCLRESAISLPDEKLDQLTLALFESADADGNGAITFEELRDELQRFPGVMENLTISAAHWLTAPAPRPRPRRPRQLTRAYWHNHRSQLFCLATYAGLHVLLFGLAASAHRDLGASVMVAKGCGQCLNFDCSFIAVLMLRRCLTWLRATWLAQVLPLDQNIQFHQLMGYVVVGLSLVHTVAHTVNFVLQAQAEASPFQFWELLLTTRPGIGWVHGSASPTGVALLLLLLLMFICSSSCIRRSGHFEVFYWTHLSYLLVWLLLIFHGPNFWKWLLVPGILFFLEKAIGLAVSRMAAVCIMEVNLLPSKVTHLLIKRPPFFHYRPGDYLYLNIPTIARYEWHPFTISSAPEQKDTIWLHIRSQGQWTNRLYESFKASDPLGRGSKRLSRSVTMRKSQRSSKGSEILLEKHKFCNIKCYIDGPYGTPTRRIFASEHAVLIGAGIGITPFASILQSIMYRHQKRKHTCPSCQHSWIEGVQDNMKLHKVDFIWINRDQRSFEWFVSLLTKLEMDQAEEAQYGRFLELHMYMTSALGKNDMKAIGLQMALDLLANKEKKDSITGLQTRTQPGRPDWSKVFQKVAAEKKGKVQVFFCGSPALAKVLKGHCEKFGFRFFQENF

Chain of NADPH oxidase 2 (Homo sapiens) (P04839 whole entry, looked up): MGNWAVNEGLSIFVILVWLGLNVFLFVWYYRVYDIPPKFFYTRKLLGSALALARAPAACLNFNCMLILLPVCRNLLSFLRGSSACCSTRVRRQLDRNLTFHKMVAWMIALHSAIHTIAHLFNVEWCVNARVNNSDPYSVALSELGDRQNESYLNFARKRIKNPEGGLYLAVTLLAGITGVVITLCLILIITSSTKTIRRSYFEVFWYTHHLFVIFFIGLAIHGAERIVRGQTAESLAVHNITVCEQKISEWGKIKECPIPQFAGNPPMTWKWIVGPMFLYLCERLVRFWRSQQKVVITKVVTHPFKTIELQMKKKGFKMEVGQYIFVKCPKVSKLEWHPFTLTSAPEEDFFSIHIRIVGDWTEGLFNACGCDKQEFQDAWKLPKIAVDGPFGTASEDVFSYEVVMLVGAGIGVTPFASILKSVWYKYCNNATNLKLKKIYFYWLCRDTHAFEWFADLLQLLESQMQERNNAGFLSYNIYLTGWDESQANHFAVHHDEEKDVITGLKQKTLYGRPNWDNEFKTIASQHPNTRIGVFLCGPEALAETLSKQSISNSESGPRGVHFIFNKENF
Chain of NADPH oxidase 4 (Homo sapiens) (Q9NPH5 whole entry, looked up): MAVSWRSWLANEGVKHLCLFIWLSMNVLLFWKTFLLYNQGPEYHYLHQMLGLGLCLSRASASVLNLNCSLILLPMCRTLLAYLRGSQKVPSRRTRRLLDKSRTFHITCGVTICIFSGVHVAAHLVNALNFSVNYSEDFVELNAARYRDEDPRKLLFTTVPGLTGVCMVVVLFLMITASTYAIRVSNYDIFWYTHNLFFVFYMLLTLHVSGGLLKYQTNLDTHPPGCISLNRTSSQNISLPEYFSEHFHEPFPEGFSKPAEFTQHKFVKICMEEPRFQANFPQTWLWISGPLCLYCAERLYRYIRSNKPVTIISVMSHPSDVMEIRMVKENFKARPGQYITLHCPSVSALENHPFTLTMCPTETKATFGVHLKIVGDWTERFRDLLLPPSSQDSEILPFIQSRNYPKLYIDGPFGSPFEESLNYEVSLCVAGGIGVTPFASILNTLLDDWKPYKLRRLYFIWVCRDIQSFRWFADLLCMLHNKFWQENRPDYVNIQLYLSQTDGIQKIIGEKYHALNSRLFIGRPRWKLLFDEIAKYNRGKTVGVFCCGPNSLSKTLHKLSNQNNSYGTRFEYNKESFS
Chain of Streptavidin (Streptomyces avidinii) (P22629 whole entry, looked up): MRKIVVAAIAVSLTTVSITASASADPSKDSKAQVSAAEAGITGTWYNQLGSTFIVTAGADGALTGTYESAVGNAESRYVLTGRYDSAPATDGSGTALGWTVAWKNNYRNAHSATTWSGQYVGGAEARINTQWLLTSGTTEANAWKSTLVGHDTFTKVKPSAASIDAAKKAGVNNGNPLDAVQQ
Chain of Torsin-1A (Homo sapiens) (O14656 whole entry, looked up): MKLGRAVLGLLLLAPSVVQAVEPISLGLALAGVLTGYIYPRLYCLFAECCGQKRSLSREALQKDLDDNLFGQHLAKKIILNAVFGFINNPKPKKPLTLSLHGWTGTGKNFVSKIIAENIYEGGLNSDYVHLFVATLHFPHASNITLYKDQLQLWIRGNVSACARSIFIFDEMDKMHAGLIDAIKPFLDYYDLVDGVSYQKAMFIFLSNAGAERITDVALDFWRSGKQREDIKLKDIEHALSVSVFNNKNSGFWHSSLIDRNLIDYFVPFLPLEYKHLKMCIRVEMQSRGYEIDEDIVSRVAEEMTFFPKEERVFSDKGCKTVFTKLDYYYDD

## O=C(NN=C1C[C@@H](O)[C@@H](O)[C@@H]2[C@@H]3C(=O)N(Cc4ccccc4)C(=O)[C@@H]3CC[C@H]12)OCc1ccccc1
[1]
  composite z-score: -0.014
[2]
  z-score: -0.575 (inactive)
[3]
  z-score: -0.281 (inactive)
[4]
  z-score: 0.0628 (inactive)
[5]
  z-score: 0.401 (inactive)
[6]
  composite z-score: -0.0198
[7]
  composite z-score: 0.0406
[8]
  composite z-score: 0.726
[9]
  composite z-score: 0.983
[10]
  composite z-score: 1.06
[11]
  z-score: -0.202 (inactive)
[12]
  composite z-score: -0.279
[13]
  z-score: 0.464 (inactive)
[14]
  z-score: -1.04 (inactive)
[15]
  z-score: -0.999 (inactive)
[16]
  z-score: -1.46 (inactive)
[17]
  z-score: -0.276
[18]
  z-score: 1.49 (inactive)
[19]
  z-score: 0.638 (inactive)
[20]
  z-score: -0.0528

## CCOC(=O)CCN1C(=O)[C@H]2[C@H]3[C@H](O)[C@H](O)CC(=NNC(=O)OCc4ccc(OC)cc4)[C@H]3CC[C@H]2C1=O
[1]
  composite z-score: -0.169
[2]
  z-score: -0.401 (inactive)
[3]
  z-score: 0.136 (inactive)
[4]
  z-score: 0.523 (inactive)
[5]
  z-score: -0.139 (inactive)
[6]
  composite z-score: -0.0807
[7]
  composite z-score: -0.257
[8]
  composite z-score: 0.306
[9]
  composite z-score: 0.111
[10]
  composite z-score: 0.236
[11]
  z-score: -0.448 (inactive)
[12]
  composite z-score: -0.0109
[13]
  z-score: 0.519 (inactive)
[14]
  z-score: -0.0212 (inactive)
[15]
  z-score: 0.0927 (inactive)
[16]
  z-score: 0.0103 (inactive)
[17]
  z-score: -0.528
[18]
  z-score: 1.67 (inactive)
[19]
  z-score: 0.619 (inactive)
[20]
  z-score: 0.937

## O=C1[C@H]2[C@H]3[C@H](O)[C@H](O)CC(=NOC[C@@H](O)COCc4ccco4)[C@@H]3CC[C@H]2C(=O)N1c1cccc(Oc2ccccc2)c1
[1]
  composite z-score: -0.403
[2]
  z-score: -0.578 (inactive)
[3]
  z-score: 0.626 (inactive)
[4]
  z-score: -1.02 (inactive)
[5]
  z-score: -0.009 (inactive)
[6]
  composite z-score: 0.707
[7]
  composite z-score: -0.0986
[8]
  composite z-score: 0.419
[9]
  composite z-score: 0.94
[10]
  composite z-score: 0.537
[11]
  z-score: -1.26 (inactive)
[12]
  composite z-score: -0.247
[13]
  z-score: 2.27 (inactive)
[14]
  z-score: 0.802 (inactive)
[15]
  z-score: 1.39 (inactive)
[16]
  z-score: 0.157 (inactive)
[17]
  z-score: -0.664
[18]
  z-score: 2.2 (inactive)
[19]
  z-score: 1.32 (inactive)
[20]
  z-score: 0.425

## COC(=O)[C@H](Cc1ccccc1)NC(=O)[C@@H](C)CO
[1]
  composite z-score: 0.276
[2]
  z-score: -2.36 (inactive)
[3]
  z-score: -1.61 (inactive)
[4]
  z-score: -0.0684 (inactive)
[5]
  z-score: 0.563 (inactive)
[6]
  composite z-score: 0.311
[7]
  composite z-score: 0.284
[8]
  composite z-score: 0.0847
[9]
  composite z-score: 0.0866
[10]
  composite z-score: 0.643
[11]
  z-score: -0.388 (inactive)
[12]
  composite z-score: 0.174
[13]
  z-score: 0.0772 (inactive)
[14]
  z-score: -0.824 (inactive)
[15]
  z-score: 0.811 (inactive)
[16]
  z-score: -1.87 (inactive)
[17]
  z-score: 1.92
[18]
  z-score: 0.966 (inactive)
[19]
  z-score: 0.185 (inactive)
[20]
  z-score: -2.94

## COCC#Cc1ccc([C@@H]2N[C@H](C(=O)O)CC[C@H]2C)cc1
[1]
  composite z-score: -0.0223
[2]
  z-score: -1.23 (inactive)
[3]
  z-score: -1.73 (inactive)
[4]
  z-score: -0.0755 (inactive)
[5]
  z-score: -1.56 (inactive)
[6]
  composite z-score: 0.0402
[7]
  composite z-score: -0.024
[8]
  composite z-score: 0.24
[9]
  composite z-score: 0.0923
[10]
  composite z-score: 0.742
[11]
  z-score: -0.0799 (inactive)
[12]
  composite z-score: -0.194
[13]
  z-score: -0.398 (inactive)
[14]
  z-score: -0.478 (inactive)
[15]
  z-score: -0.571 (inactive)
[16]
  z-score: -0.867 (inactive)
[17]
  z-score: 2.16
[18]
  z-score: -2.01 (inactive)
[19]
  z-score: 0.301 (inactive)
[20]
  z-score: 0.723

## C=C(C)C(=O)OC[C@H]1CN2[C@@H](CC[C@@H](C)[C@@H]2c2ccc(Br)cc2)C(=O)O1
[1]
  composite z-score: -0.219
[2]
  z-score: 0.411 (inactive)
[3]
  z-score: -0.694 (inactive)
[4]
  z-score: -0.654 (inactive)
[5]
  z-score: -0.777 (inactive)
[6]
  composite z-score: 0.0906
[7]
  composite z-score: -0.154
[8]
  composite z-score: 0.334
[9]
  composite z-score: 0.0188
[10]
  composite z-score: 0.0827
[11]
  z-score: -1.41 (inactive)
[12]
  composite z-score: -0.143
[13]
  z-score: 3.08 (inactive)
[14]
  z-score: -0.0269 (inactive)
[15]
  z-score: -0.691 (inactive)
[16]
  z-score: -0.196 (inactive)
[17]
  z-score: 0.861
[18]
  z-score: -1.81 (inactive)
[19]
  z-score: 0.0898 (inactive)
[20]
  z-score: -1.61

## CCN1C(=O)[C@H]2[C@H]3[C@H](O)[C@H](O)CC(=NO[C@@H]4O[C@H](CO)[C@@H](O)[C@H](O)[C@H]4O)[C@H]3CC[C@H]2C1=O
[1]
  composite z-score: 0.534
[2]
  z-score: -1.31 (inactive)
[3]
  z-score: 0.427 (inactive)
[4]
  z-score: 0.246 (inactive)
[5]
  z-score: 0.322 (inactive)
[6]
  composite z-score: 0.473
[7]
  composite z-score: -0.0873
[8]
  composite z-score: 0.261
[9]
  composite z-score: 0.577
[10]
  composite z-score: 0.47
[11]
  z-score: -0.462 (inactive)
[12]
  composite z-score: -0.234
[13]
  z-score: -0.875 (inactive)
[14]
  z-score: 0.0108 (inactive)
[15]
  z-score: -0.677 (inactive)
[16]
  z-score: 0.109 (inactive)
[17]
  z-score: -0.218
[18]
  z-score: 1.4 (inactive)
[19]
  z-score: 0.422 (inactive)
[20]
  z-score: -1.28

## CC(C)(C)N1C(=O)[C@H]2[C@H]3[C@H](O)[C@H](O)CC(=NOC[C@@H](O)COCc4ccco4)[C@@H]3CC[C@H]2C1=O
[1]
  composite z-score: 0.0983
[2]
  z-score: 0.257 (inactive)
[3]
  z-score: -0.579 (inactive)
[4]
  z-score: 1.06 (inactive)
[5]
  z-score: 0.279 (inactive)
[6]
  composite z-score: -0.276
[7]
  composite z-score: -0.101
[8]
  composite z-score: 0.334
[9]
  composite z-score: 0.275
[10]
  composite z-score: -0.633
[11]
  z-score: 0.0978 (inactive)
[12]
  composite z-score: 0.211
[13]
  z-score: 0.693 (inactive)
[14]
  z-score: -0.335 (inactive)
[15]
  z-score: -0.222 (inactive)
[16]
  z-score: -0.261 (inactive)
[17]
  z-score: -0.151
[18]
  z-score: 0.725 (inactive)
[19]
  z-score: -1.96 (inactive)
[20]
  z-score: -0.279

## CC(C)(C)N1C(=O)[C@H]2[C@@H]3C(=CC[C@H]2C1=O)C(=O)[C@H]1O[C@H]1[C@H]3O
[1]
  composite z-score: -0.264
[2]
  z-score: -6.85 (inactive)
[3]
  z-score: 0.652 (inactive)
[4]
  z-score: -0.748 (inactive)
[5]
  z-score: -3.08 (inactive)
[6]
  composite z-score: -0.5
[7]
  composite z-score: -0.127
[8]
  composite z-score: 1.84
[9]
  composite z-score: -0.0252
[10]
  composite z-score: 0.981
[11]
  z-score: -0.537 (inactive)
[12]
  composite z-score: -0.328
[13]
  z-score: -0.23 (inactive)
[14]
  z-score: -1.7 (inactive)
[15]
  z-score: 0.0794 (inactive)
[16]
  z-score: -2.24 (inactive)
[17]
  z-score: 0.495
[18]
  z-score: -0.593 (inactive)
[19]
  z-score: -0.168 (inactive)
[20]
  z-score: 1.22

Source: PubChem BioAssay
